Experiment [1] concerns CSNK2A1.
For experiment [2], the system named is T1, CTK.
T1 construct: gene MATK

Experiment [3] relates to T2, DCAMKL1.
T2 construct: gene DCLK1

Experiment [4] deals with T3, DCAMKL3.
T3 construct: gene DCLK3

Experiment [5] deals with T4, DLK.
T4 construct: gene MAP3K12

The subject of experiment [6] is EIF2AK1.
Experiment [7] has as its system EPHA1.
Experiment [8] relates to EPHA4.
Experiment [9] relates to T5, DRAK1.
T5 construct: gene STK17A

Experiment [10] deals with DYRK2.
Experiment [11] relates to EPHA2.
In experiment [12] the test system is EPHA6.

SMILES strings stand for the structures.

For twelve compounds, Kd results are on record in paper PMC5540273 (PLoS ONE, 2017).

The Kd is a measure of binding affinity in units of concentration. A lower Kd goes with tighter binding.
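Note: kd values determined as follow-up on hits from a single-replicate KINOMEscan panel screen.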

`Cc1cccc(-c2nc(Nc3ccc4[nH]nnc4c3)c3ccccc3n2)n1` [GW867587] returned a Kd in [1] of 0.77 µM. That is a sub-micromolar value.

In the case of `O=C(Nc1ccccc1)Nc1ccc(Oc2ccc3nccn3n2)cc1`, the Kd in experiment [2] is over 10 µM.

In experiment [3], `COC(=O)c1cccc(NC(=O)NCCNc2ccnc(Nc3ccc(F)cc3)n2)c1` [GSK1379883] displayed a Kd of over 10 µM.

As to `C[C@@H]1CCN(C(=O)CO)C[C@@H]1N(C)c1ncnc2[nH]ccc12`, the Kd in experiment [4] stood at 0.24 µM.

The compound `CSc1nn2c(=O)cc(N3CCOCC3)nc2n1Cc1cccc(Cl)c1Cl` [GSK2347225] gave a Kd in experiment [5] of over 10 µM.

As for `Clc1ccc(-c2cc(-c3c[nH]nc3-c3ccccn3)ccn2)cc1` [GW681251], in experiment [5], the Kd was over 10 µM.

In [6], `FC(F)(F)c1ccc(-c2cc(-c3c[nH]nc3-c3ccccn3)ccn2)cc1` [GW599550] registered a Kd of over 10 µM.

`Clc1cccc(-c2nc(Nc3ccncc3)c3ccccc3n2)c1` [GW873004] had a Kd in experiment [7] of over 10 µM.

As for `FC(F)(F)c1ccc(-c2nn3ncccc3c2-c2ccnc(Nc3cccc(C(F)(F)F)c3)n2)cc1` [GW828205], in experiment [8], the Kd was over 10 µM.

Regarding `CC(C)(C)OC(=O)NC1CCCN(c2cc(-c3ccc4c(N)n[nH]c4c3)nc(N)n2)C1` (centres unmarked) [GSK2286096], the figures for the Kd in experiment [9] and in experiment [10] were 0.13 µM and 0.44 µM, respectively.

`CCC(CC)(CC)n1cnc2c(N)ncnc21` [SKF-97620] came in with a Kd in experiment [11] of over 10 µM.

Consider `O=C(Nc1n[nH]c2nc(-c3ccco3)c(Br)cc12)c1ccc(CN2CCCC2)cc1.O=C(O)[C@H](O)[C@@H](O)C(=O)O` [SB-742352], for which the Kd in experiment [8] and in experiment [12] was over 10 µM throughout.
